Measured values taken from PubChem BioAssay (NCATS).
Results filed as inconclusive are left out. Calls of active or inactive are those of the source. Unless noted, the call rests on the fitted dose curve; in most records, active means well fitted curve in either direction with a large enough effect (not every such curve was filed as active); inconclusive means small, poorly fitted or top-dose-only effect, or another doubt; inactive means flat fitted curve, though single readings scatter.

Experiments:
[1] = molecular target: Lysosomal acid glucosylceramidase (Homo sapiens) (UniProt P04062); test: Glucocerebrosidase-p2 (AID 348; in the data active means potency below about 10 µM; further: potency means the concentration at half of the fitted maximal effect); conditions: purified GBA, blue fluorogenic substrate, 40 min
Lysosomal acid glucosylceramidase (Homo sapiens), sequence (P04062 whole entry, looked up): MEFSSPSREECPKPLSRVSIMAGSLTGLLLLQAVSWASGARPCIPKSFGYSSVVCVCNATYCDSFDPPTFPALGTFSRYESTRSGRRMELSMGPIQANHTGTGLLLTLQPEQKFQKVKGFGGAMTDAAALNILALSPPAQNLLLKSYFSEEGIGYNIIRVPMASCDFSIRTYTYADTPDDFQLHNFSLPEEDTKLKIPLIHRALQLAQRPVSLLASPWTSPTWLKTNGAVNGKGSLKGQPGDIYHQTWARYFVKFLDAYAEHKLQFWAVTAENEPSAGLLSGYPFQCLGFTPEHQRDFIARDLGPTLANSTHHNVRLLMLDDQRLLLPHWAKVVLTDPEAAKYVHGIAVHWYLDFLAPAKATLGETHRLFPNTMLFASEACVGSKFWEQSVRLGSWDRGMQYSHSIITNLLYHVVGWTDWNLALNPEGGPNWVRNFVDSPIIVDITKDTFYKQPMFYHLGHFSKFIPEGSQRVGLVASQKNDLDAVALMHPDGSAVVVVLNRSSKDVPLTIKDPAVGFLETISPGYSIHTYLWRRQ
Method in brief: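 Compounds titrated from 0.6 nM upwards against 0.2 nM enzyme in pH 5.9 citric acid/KH2PO4, taurocholate, tween-20; blue fluorogenic substrate 80 uM, 40 min room temperature, stopped and read Ex 365/Em 440 for AC50.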

[2] = AP1 Signaling Pathway (AID 357); conditions: ME-180 AP-1-bla reporter, EGF-induced, beta-lactamase ratio, 5 h; at 7.69 µM (top of the series) unless noted;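 further: ME-180 reporter cells stimulated with EGF at its EC50 level; on the % scale 0 is the no-effect control and ±100 the full control effect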
Method in brief: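 Modulation of EGF-driven AP-1 transcription was assessed with a beta-lactamase reporter in ME-180 cells. Compound and EC50 EGF were co-incubated 5 hours at 37 °C before 2.5-hour CCF4 loading at room temperature and dual-emission reading.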

[3] = NFAT Signaling Pathway (AID 444); conditions: Jurkat NFAT-bla M1, carbachol, beta-lactamase ratio, 5 h; at 7.69 µM (top of the series) unless noted;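 further: carbachol stimulus at about its EC50 of 1 µM final; on the % scale 0 is the no-effect control and ±100 the full control effect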
Method in brief: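 Read-out: CCF4 FRET ratio (460 nm/530 nm) after 1 h RT dye loading, used for %activity and AC50 from titration series. Cells: Jurkat NFAT-β-lactamase/M1 line, treated with compound plus 1 uM carbachol for 5 h, 37 °C.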

[4] = Stat Signaling Pathway (AID 446); conditions: ME-180 SIE beta-lactamase reporter, IL-6 stimulated, 5 h; at 7.69 µM (top of the series) unless noted;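 further: ME-180 cervical cancer cells given 40 pM IL-6 alongside compound; SIE-controlled beta-lactamase reporter measured as 460/530 nm FRET emission ratio; on the % scale 0 is the no-effect control and ±100 the full control effect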
Method in brief: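 Screening format detects activators and inhibitors alike: ME-180 SIE-bla cells stimulated at 40 pM IL-6 for 5 hrs with compound, then dual-emission beta-lactamase read at 405 nm excitation.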

[5] = molecular target: Glucocorticoid receptor (Homo sapiens) (UniProt P04150); test: GR-GFP Redistribution (AID 450;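 active means compounds whose dose series gives a full or clear partial fitted curve of increased nuclear translocation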; further: potency means the concentration at half of the fitted maximal effect); conditions: U2OS GR-GFP nuclear translocation, laser cytometry, 2 h
Glucocorticoid receptor (Homo sapiens), sequence (P04150 whole entry, looked up, the tested form may be a part): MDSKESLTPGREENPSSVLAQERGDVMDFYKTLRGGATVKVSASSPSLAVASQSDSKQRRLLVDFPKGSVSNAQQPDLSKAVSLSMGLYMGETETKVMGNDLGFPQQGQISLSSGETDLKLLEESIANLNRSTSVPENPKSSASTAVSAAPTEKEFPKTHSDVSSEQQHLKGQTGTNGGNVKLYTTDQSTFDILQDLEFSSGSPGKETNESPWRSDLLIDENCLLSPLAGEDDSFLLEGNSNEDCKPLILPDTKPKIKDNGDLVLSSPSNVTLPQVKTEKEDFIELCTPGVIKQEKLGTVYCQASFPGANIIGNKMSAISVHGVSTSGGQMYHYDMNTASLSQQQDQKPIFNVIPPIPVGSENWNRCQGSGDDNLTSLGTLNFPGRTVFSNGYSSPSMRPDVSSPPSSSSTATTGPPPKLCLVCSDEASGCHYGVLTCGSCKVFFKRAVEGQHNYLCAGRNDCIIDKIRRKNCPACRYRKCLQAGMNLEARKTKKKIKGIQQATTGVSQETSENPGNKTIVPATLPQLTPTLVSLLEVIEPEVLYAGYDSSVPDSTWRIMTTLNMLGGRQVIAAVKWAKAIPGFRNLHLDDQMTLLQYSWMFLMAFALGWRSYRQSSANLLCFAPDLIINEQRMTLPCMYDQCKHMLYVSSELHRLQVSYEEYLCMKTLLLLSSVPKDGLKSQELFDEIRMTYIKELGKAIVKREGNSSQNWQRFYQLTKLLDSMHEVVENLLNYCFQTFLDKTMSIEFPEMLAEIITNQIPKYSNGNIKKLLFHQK

[6] = molecular target: Glucocorticoid receptor (Homo sapiens) (UniProt P04150); test: GR-EFC Redistribution (AID 451; calls by dose curve; further: potency means the concentration at half of the fitted maximal effect); conditions: CHO-K1 GR-EFC translocation, beta-gal luminescence, 2 h
Method in brief: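 Translocation of GR-ED fusion to nuclear EA restores b-gal, read by luminescence after 1 h room-temperature detection. Engineered CHO-K1 biosensor cells, 1,000/well, exposed 2 h at 37 C to titrations up to 46 uM final.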

[7] = molecular target: Mitogen-activated protein kinase 10 (Mus musculus) (UniProt Q61831); test: JNK3 AlphaScreen Assay (AID 530); conditions: JNK3 lysate, c-Jun phosphorylation; series mostly up to 11.4 µM;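 further: kinase came from lysate of stimulated human HepG2 cells; signal reports phosphorylation of biotinylated GST-cJun 1-79 at Ser73 with 10 µM ATP; on the % scale 0 is the no-effect control and ±100 the full control effect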
Method in brief: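 Compound titrations were preincubated 15 minutes at room temperature with substrate, antibody and pre-activated JNK3-containing HepG2 lysate. Reactions were started with 10 uM ATP and stopped with EDTA-containing bead buffer for AlphaScreen detection.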

[8] = molecular target: 3',5'-cyclic-AMP phosphodiesterase 4B (Homo sapiens) (UniProt Q07343); test: qHTS Assay for Inhibitors of PDE-IV (AID 607; active means well fitted activation curve with a large enough effect in the main read-out, with a control signal flat, not every such curve was filed as active; further: % of control where 0% means no effect); conditions: HEK293 ACTOne CNG channel cells, membrane potential fluorescence; series mostly up to 22.9 µM
3',5'-cyclic-AMP phosphodiesterase 4B (Homo sapiens), sequence (Q07343 whole entry, looked up): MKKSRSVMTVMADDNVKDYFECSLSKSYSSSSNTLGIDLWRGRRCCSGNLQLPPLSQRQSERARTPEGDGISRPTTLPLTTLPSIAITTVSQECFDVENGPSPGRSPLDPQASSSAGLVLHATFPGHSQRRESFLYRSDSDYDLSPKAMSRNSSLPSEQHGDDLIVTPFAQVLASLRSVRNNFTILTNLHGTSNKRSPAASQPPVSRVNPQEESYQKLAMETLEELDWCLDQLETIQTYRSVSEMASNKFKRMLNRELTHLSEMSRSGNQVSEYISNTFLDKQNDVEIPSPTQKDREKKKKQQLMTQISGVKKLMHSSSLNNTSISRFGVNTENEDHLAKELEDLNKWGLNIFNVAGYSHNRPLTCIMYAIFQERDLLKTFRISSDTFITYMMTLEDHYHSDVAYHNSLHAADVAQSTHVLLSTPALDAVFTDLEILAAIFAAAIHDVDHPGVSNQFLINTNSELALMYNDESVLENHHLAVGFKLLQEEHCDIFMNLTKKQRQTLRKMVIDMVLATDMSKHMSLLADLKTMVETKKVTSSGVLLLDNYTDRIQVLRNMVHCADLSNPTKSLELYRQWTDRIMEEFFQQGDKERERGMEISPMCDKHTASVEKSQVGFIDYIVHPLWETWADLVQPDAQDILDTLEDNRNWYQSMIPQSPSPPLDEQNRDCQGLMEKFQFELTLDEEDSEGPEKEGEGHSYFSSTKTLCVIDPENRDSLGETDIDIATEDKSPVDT
Method in brief: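 The readout is membrane depolarisation from a cAMP-sensing CNG channel, detected with a potential dye at ex 535/em 590. Cells were HEK293-derived (endogenous PDE-IV) at 1000 cells/well, titrated up to 22.9 uM final.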

[9] = molecular target: Cytochrome P450 3A4 (Homo sapiens) (UniProt P08684); test: qHTS Assay for Activators of Cytochrome P450 3A4 (AID 885; active means well fitted curve in the direction sought with a large enough effect; an effect the other way counts as inactive or inconclusive; further: nearly all actives have a fitted effect of over 65% in size); conditions: recombinant CYP3A4, Luciferin-PPXE luminescence, 60 min; series mostly up to 11.4 µM
Cytochrome P450 3A4 (Homo sapiens), sequence (P08684 whole entry, looked up): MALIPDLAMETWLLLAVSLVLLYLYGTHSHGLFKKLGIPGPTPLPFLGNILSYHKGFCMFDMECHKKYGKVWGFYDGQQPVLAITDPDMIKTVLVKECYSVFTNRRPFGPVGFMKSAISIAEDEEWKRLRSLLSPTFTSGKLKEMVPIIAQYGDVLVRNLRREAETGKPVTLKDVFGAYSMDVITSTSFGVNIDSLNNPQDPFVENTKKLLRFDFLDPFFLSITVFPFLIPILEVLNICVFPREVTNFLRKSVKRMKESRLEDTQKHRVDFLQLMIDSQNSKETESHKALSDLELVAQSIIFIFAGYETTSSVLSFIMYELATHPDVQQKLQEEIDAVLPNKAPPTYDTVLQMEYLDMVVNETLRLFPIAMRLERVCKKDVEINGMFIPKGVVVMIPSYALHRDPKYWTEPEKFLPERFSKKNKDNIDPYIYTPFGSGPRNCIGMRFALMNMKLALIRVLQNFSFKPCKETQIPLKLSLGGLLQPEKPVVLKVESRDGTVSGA
Method in brief: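 Steps: enzyme/substrate mix dispensed; compound added, 10 min RT; NADPH regeneration solution added, 60 min RT; luciferin detection buffer stops reaction; 20 min later luminescence measured.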

[10] = molecular target: Cytochrome P450 2D6 (Homo sapiens) (UniProt P10635); test: qHTS Assay for Inhibitors and Substrates of Cytochrome P450 2D6 (AID 891; active means well fitted curve in the direction sought with a large enough effect; an effect the other way counts as inactive or inconclusive; further: nearly all actives have a fitted effect of over 60% in size; further: potency means the concentration at half of the fitted maximal effect); conditions: recombinant CYP2D6, luciferin-ME EGE luminescence; series mostly up to 11.4 µM
Cytochrome P450 2D6 (Homo sapiens), sequence (P10635 whole entry, looked up): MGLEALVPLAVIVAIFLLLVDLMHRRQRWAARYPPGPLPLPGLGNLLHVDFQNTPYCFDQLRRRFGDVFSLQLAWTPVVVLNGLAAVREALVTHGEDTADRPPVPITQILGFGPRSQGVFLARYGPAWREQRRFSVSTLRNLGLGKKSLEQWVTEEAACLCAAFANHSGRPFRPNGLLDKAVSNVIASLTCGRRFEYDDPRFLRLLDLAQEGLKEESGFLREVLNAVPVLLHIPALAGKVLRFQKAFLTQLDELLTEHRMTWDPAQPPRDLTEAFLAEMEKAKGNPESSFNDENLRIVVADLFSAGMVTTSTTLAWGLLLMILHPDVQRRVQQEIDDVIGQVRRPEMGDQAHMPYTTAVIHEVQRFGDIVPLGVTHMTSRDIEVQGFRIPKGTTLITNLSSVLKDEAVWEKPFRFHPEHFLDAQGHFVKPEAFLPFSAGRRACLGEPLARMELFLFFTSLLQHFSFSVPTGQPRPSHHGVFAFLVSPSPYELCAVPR
Method in brief: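 Human CYP2D6 (5 nM) with 30 uM Luciferin-ME EGE (at Km) in 100 mM KPO4, compound preincubated 10 min, then NADPH regeneration system for 60 min at room temperature. Luciferin read by luminescence; normalized to 1.43 uM quinidine.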

[11] = molecular target: Cytochrome P450 2C9 (Homo sapiens) (UniProt P11712); test: qHTS Assay for Inhibitors and Substrates of Cytochrome P450 2C9 (AID 883; active means well fitted curve in the direction sought with a large enough effect; an effect the other way counts as inactive or inconclusive; further: nearly all actives have a fitted effect of over 60% in size; further: potency means the concentration at half of the fitted maximal effect); conditions: recombinant CYP2C9, luciferin-H luminescence, 60 min; series mostly up to 11.4 µM
Cytochrome P450 2C9 (Homo sapiens), sequence (P11712 whole entry, looked up): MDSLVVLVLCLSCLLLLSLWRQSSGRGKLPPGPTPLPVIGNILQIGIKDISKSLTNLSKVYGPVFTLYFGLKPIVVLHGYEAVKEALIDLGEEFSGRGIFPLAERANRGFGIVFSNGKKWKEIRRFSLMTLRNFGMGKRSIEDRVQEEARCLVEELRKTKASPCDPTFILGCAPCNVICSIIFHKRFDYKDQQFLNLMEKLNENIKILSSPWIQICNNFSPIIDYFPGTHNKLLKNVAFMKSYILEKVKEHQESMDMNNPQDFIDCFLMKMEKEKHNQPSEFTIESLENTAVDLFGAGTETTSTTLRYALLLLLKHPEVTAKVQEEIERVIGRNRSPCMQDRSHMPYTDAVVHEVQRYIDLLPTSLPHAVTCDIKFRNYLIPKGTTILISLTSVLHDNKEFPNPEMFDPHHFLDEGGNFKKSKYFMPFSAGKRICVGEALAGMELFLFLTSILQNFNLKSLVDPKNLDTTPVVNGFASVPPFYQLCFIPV
Method in brief: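 Turnover of Luciferin-H (100uM, KM) by 10nM human CYP2C9 was measured over 60 min at 37C with NADPH regeneration; inhibitors and some substrates reduce luminescence. Data normalized to sulphaphenazole 57uM.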

[12] = molecular target: Cytochrome P450 3A4 (Homo sapiens) (UniProt P08684); test: qHTS Assay for Inhibitors and Substrates of Cytochrome P450 3A4 (AID 884; active means well fitted curve in the direction sought with a large enough effect; an effect the other way counts as inactive or inconclusive; further: on the % scale 0 is the no-effect control and ±100 the full control effect; nearly all actives have a fitted effect of over 50% in size); conditions: recombinant CYP3A4, Luciferin-PPXE luminescence; series mostly up to 57.1 µM
Method in brief: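 20 nM human CYP3A4 with 25 uM Luciferin-PPXE (at KM) in 200 mM KPO4, preincubated 10 min with compound; NADPH regeneration started a 60 min RT reaction. Luciferin detected by luminescence, normalized to 57 uM ketoconazole as full inhibition.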

[13] = molecular target: Cytochrome P450 2C19 (Homo sapiens) (UniProt P33261); test: qHTS Assay for Inhibitors and Substrates of Cytochrome P450 2C19 (AID 899; active means well fitted curve in the direction sought with a large enough effect; an effect the other way counts as inactive or inconclusive; further: nearly all actives have a fitted effect of over 60% in size; further: potency means the concentration at half of the fitted maximal effect); conditions: recombinant CYP2C19, luciferin-H EGE luminescence; series mostly up to 11.4 µM
Cytochrome P450 2C19 (Homo sapiens), sequence (P33261 whole entry, looked up): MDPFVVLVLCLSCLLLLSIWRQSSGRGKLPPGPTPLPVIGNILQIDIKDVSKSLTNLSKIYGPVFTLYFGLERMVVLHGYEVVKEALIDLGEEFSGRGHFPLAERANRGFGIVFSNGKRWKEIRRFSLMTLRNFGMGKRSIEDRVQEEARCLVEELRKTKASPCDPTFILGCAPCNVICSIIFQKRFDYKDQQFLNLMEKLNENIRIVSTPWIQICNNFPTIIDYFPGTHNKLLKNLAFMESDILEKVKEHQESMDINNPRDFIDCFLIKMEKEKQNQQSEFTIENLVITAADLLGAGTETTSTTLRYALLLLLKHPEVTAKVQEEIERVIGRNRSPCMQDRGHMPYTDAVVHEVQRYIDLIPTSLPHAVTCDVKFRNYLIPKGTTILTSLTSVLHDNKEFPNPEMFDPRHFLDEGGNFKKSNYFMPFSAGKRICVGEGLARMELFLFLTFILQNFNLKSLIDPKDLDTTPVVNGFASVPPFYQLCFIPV
Method in brief: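 Reactions contain 5nM enzyme, 10uM Luciferin-H EGE (KM) and 50mM KPO4; compound preincubates 10 min at 37C, NADPH regeneration starts turnover for 60 min. Luminescence after detection reagent gives activity.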

COc1cc(CN2CCCCC2)cc2cc(C(=O)O)c(=O)oc12
inactive: Potency [1] > 11.4 µM | activity change, negative = inhibition [2] 17.3% | activity change, negative = inhibition [3] 15.7% | activity, negative = inhibition [4] -2.43% | Potency [5] > 46 µM | Potency [6] > 9.22 µM | Potency [7] | Potency [8]

O=C(O)[C@H]1CCCC[C@@H]1C(=O)Nc1nc2ccccc2[nH]1
inactive: Potency [1] > 11.4 µM | activity change, negative = inhibition [2] 1.58% | activity change, negative = inhibition [3] 9.82% | activity, negative = inhibition [4] 2.07% | Potency [5] > 46 µM | Potency [6] > 9.22 µM | Potency [7] | Potency [8]

Cn1c(N)nc2c(nc(OCc3ccccc3)n2[C@@H]2O[C@H](CO)[C@@H](O)[C@@H]2O)c1=O
inactive: Potency [1] > 11.4 µM | activity change, negative = inhibition [2] 2.38% | activity change, negative = inhibition [3] 6.31% | activity, negative = inhibition [4] -1.71% | Potency [5] > 46 µM | Potency [6] > 9.22 µM | Potency [7] | Potency [8]

CC(C)[C@@H]1O[C@H](/C=C\c2ccccc2)OCC1(C)C
inactive: Potency [1] > 11.4 µM | activity change, negative = inhibition [2] -2.98% | activity change, negative = inhibition [3] 26.7% | activity, negative = inhibition [4] 8.84% | Potency [5] > 46 µM | Potency [6] > 9.22 µM | Potency [7] | Potency [8] | Potency [9]

Cn1c(=O)c(CCc2ccccc2)nc2cnc(N3CCNCC3)nc21
inactive: Potency [1] > 11.4 µM | activity change, negative = inhibition [2] -6.16% | activity change, negative = inhibition [3] 8.46% | activity, negative = inhibition [4] 11.7% | Potency [5] > 9.22 µM | Potency [6] > 46 µM | Potency [7] | Potency [8] | Potency [9]

CN(C)Cc1c[nH]c2nc[nH]c(=O)c12
inactive: Potency [1] > 11.4 µM | activity change, negative = inhibition [2] 1.16% | activity change, negative = inhibition [3] -5.56% | activity, negative = inhibition [4] 1.72% | Potency [5] > 46 µM | Potency [6] > 9.22 µM | Potency [7] | Potency [8] | Potency [10]

CCN(CC(=O)O)C(=O)c1cccnc1
inactive: Potency [1] > 11.4 µM | activity change, negative = inhibition [2] -4.46% | activity change, negative = inhibition [3] 5.05% | activity, negative = inhibition [4] -6.57% | Potency [5] > 46 µM | Potency [6] > 9.22 µM | Potency [7] | Potency [8]

O=C(CN1C(=O)c2ccccc2C1=O)[C@@H](O)CN1C(=O)c2ccccc2C1=O
inactive: Potency [1] > 11.4 µM | activity change, negative = inhibition [2] -10.3% | activity change, negative = inhibition [3] 13.9% | activity, negative = inhibition [4] -0.0648% | Potency [5] > 46 µM | Potency [6] > 9.22 µM | Potency [7] | Potency [8]

C(=Nc1ccc2c(c1)Cc1ccccc1-2)c1ccccn1
inactive: Potency [1] > 11.4 µM | activity change, negative = inhibition [2] -0.541% | activity change, negative = inhibition [3] 1.45% | activity, negative = inhibition [4] 0.131% | Potency [5] > 46 µM | Potency [6] > 9.22 µM | Potency [7] | Potency [8]

O=C(O)CSc1n[nH]c(=O)[nH]c1=O
inactive: Potency [1] > 11.4 µM | activity change, negative = inhibition [2] 0.951% | activity change, negative = inhibition [3] 5.38% | activity, negative = inhibition [4] 13.4% | Potency [5] > 46 µM | Potency [6] > 9.22 µM | Potency [7] | Potency [8] | Potency [11] | activity change, negative = inhibition [12] -64.1% [at 11.4 µM] | Potency [10] | Potency [13]

CN(C)c1ncnc2c1ncn2CCn1cnc2c(N(C)C)ncnc21
inactive: Potency [1] > 11.4 µM | activity change, negative = inhibition [2] 7.13% | activity change, negative = inhibition [3] 7.13% | activity, negative = inhibition [4] 11.6% | Potency [5] > 46 µM | Potency [6] > 9.22 µM | Potency [7] | Potency [8] | Potency [10]

CC(C)[C@](N)(C(=O)O)c1ccccc1
inactive: Potency [1] > 11.4 µM | activity change, negative = inhibition [2] -9.87% | activity change, negative = inhibition [3] 5.98% | activity, negative = inhibition [4] 29.8% | Potency [5] > 46 µM | Potency [6] > 9.22 µM | Potency [7] | Potency [8] | Potency [10]

Cc1cc(Cl)ccc1Nc1sc(C(=O)c2cc3cc(Cl)ccc3o2)c(N)c1C#N
inactive: Potency [1] > 11.4 µM | activity change, negative = inhibition [2] -2.93% | activity change, negative = inhibition [3] 14.9% | activity, negative = inhibition [4] -13.7% | Potency [5] > 46 µM | Potency [6] > 9.22 µM | Potency [7] | Potency [8]
active: Potency [11] 1.26 µM

c1cncc(CNCc2cccnc2)c1
inactive: Potency [1] > 11.4 µM | activity change, negative = inhibition [2] -1.94% | activity change, negative = inhibition [3] 2.26% | activity, negative = inhibition [4] 12.4% | Potency [5] > 46 µM | Potency [6] > 9.22 µM | Potency [7] | Potency [8] | Potency [10]

Cc1ccc(CSC(N)=Nc2ccccc2)cc1C
inactive: Potency [1] > 11.4 µM | activity change, negative = inhibition [2] 6.56% | activity change, negative = inhibition [3] -3.46% | activity, negative = inhibition [4] -10.5% | Potency [5] > 46 µM | Potency [6] > 9.22 µM | Potency [7] | Potency [8] | Potency [9]
active: Potency [10] 0.794 µM | Potency [13] 2 µM
